Test results from PubChem BioAssay (Tox21).
Inconclusive results are not listed. The source made the active and inactive calls. Unless noted, the call rests on the fitted dose curve; in most records, active means well fitted curve in the direction sought with a large enough effect in the repeat runs; inconclusive means weak or mixed curves; inactive means no such curve, though single readings can be large; an effect the other way counts as inactive or inconclusive.

Columns and labels:
[1] = qHTS assay for small molecule agonists of the p53 signaling pathway (AID 651631; calls by dose curve; further: nearly all actives have a fitted effect of over 15% in size)
Procedure, shortened: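 Beta-lactamase reporter activity under p53 response elements was quantified in HCT-116 cells by FRET fluorescence, following 16 h incubation with test compounds at 37 °C and 2 h substrate development at room temperature.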

[2] = qHTS assay for small molecules that induce genotoxicity in human embryonic kidney cells expressing luciferase-tagged ATAD5 (AID 651632); further: nearly all actives have a fitted effect of over 15% in size
Procedure, shortened: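 HEK293T cells carrying luciferase-tagged ATAD5 were given compound or DMSO vehicle and incubated 16 hr at 37C, 5% CO2. Luciferase activity was read after 30 min at room temperature with Amplite; a rise signals genotoxic stress.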

[3] = qHTS assay for small molecule agonists of the p53 signaling pathway - cell viability (AID 651633; calls by dose curve;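 further: p53RE-bla HCT reporter cells with a stable beta-lactamase p53 reporter; series mostly up to about 83 µM; nearly all actives have a fitted effect of over 30% in size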)
Procedure, shortened: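 p53RE-bla cells, seeded at 4,000 per well and rested 5 h at 37 C/5% CO2, received compounds in DMSO for 16 h at 37 C. CellTiter-Glo was then added, and luminescence was read after 30 min at room temperature to gauge cytotoxicity.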

[4] = qHTS assay for small molecules that induce genotoxicity in human embryonic kidney cells expressing luciferase-tagged ATAD5 - cell viability (AID 651634; calls by dose curve; further: nearly all actives have a fitted effect of over 25% in size)
Procedure, shortened: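 HEK293T cells carrying luciferase-tagged ATAD5, 2,000 cells/well, exposed to compound for 15.5 hr at 37C. Viability read as live-cell protease activity by CellTiter-Fluor fluorescence after 30 min at 37C.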

[5] = qHTS assay for small molecule disruptors of the mitochondrial membrane potential - cell viability (AID 720634; calls by dose curve;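 further: human HepG2 liver cancer cells; series mostly up to about 83 µM; nearly all actives have a fitted effect of over 20% in size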)
Procedure, shortened: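 HepG2 cells, 2,000 per well, attached overnight, then treated 1 hr at 37 C, 5% CO2. Viability read as ATP by CellTiter-Glo luminescence after 30 min at room temperature. Read in the same wells as the m-MPI membrane-potential dye assay.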

[6] = qHTS assay to test for compound auto fluorescence at 590 nm (red) in HepG2 cells (AID 720674)
Procedure, shortened: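 Compound auto-fluorescence is scored relative to Rose Bengal sodium, measured at 540/590 nm in live HepG2 cultures after 1 hr compound contact (37 C, 5% CO2).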

[7] = qHTS assay to test for compound auto fluorescence at 535 nm (green) in HepG2 cells (AID 720675)
[8] = qHTS assay to test for compound auto fluorescence at 460 nm (blue) in HEK293 cells (AID 720678)
Procedure, shortened: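 Intrinsic compound fluorescence is recorded in live HEK293 cultures after overnight incubation at 37C, 5% CO2, using excitation 405 nm and emission 460 nm. Values are referenced to triamterene.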

[9] = qHTS assay to test for compound auto fluorescence at 590 nm (red) in HEK293 cells (AID 720679)
Procedure, shortened: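 Red autofluorescence, HEK293 cells: 2,000 cells/well; attach 4-5 hr 37C; add 23 nL cpd or DMSO; incubate o/n 37C 5% CO2; read Ex540/Em590; Rose Bengal sodium reference.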

[10] = qHTS assay to test for compound auto fluorescence at 535 nm (green) in HEK293 cells (AID 720680)
[11] = qHTS assay to test for compound auto fluorescence at 460 nm (blue) in HEK293 cell free culture (AID 720681)
Procedure, shortened: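 Test compounds were pinned into cell-free culture medium (DMEM with 10% FBS) and fluorescence was read directly at Ex/Em 405/460 nm. Signals were expressed as fluorescence equivalents of triamterene, with DMSO vehicle as control.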

[12] = qHTS assay to test for compound auto fluorescence at 535 nm (green) in HEK293 cell free culture (AID 720682)
Procedure, shortened: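 Each library compound, or DMSO control, is added by pintool to medium alone, comprising DMEM and 10% FBS. Emission at 535 nm following 485 nm excitation is quantified against fluorescein.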

[13] = qHTS assay to test for compound auto fluorescence at 590 nm (red) in HEK293 cell free culture (AID 720683)
Procedure, shortened: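 Tox21 10K library compounds were pinned into cell-free DMEM with 10% FBS and fluorescence was read at excitation 540 nm. Activity is expressed as Rose Bengal sodium equivalency.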

[14] = qHTS assay to test for compound auto fluorescence at 590 nm (red) in HepG2 cell free culture (AID 720684)
Procedure, shortened: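 Red fluorescence (540 nm excitation, 590 nm emission) was measured after compound transfer into cell-free MEM supplemented with 10% FBS. Values are equivalencies against Rose Bengal sodium.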

[15] = qHTS assay to test for compound auto fluorescence at 460 nm (blue) in HepG2 cell free culture (AID 720685)
Procedure, shortened: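 Compound (23 nL) or DMSO pinned into cell-free MEM with 10% FBS; blue fluorescence read at 405/460 nm excitation/emission, expressed as auto-fluorescence equivalency to triamterene.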

[16] = qHTS assay to test for compound auto fluorescence at 535 nm (green) in HepG2 cell free culture (AID 720686)
[17] = qHTS assay to test for compound auto fluorescence at 460 nm (blue) in HepG2 cells (AID 720687)
Procedure, shortened: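 Cells (2,000/well in MEM with 10% FBS) attached overnight at 37 C, then were exposed to compound or DMSO for 1 hr at 37 C, 5% CO2. Fluorescence read at Ex/Em 405/460 nm, expressed as triamterene-equivalent signal.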

[18] = target: Glucocorticoid receptor (Homo sapiens) (UniProt P04150); assay: qHTS assay to identify small molecule agonists of the glucocorticoid receptor (GR) signaling pathway (AID 720691; active means well fitted activation curve with a large enough effect in the signal ratio in the repeat runs, not every such curve was filed as active; the % refers to the signal ratio)
Chain of Glucocorticoid receptor (Homo sapiens) (P04150 whole entry, looked up): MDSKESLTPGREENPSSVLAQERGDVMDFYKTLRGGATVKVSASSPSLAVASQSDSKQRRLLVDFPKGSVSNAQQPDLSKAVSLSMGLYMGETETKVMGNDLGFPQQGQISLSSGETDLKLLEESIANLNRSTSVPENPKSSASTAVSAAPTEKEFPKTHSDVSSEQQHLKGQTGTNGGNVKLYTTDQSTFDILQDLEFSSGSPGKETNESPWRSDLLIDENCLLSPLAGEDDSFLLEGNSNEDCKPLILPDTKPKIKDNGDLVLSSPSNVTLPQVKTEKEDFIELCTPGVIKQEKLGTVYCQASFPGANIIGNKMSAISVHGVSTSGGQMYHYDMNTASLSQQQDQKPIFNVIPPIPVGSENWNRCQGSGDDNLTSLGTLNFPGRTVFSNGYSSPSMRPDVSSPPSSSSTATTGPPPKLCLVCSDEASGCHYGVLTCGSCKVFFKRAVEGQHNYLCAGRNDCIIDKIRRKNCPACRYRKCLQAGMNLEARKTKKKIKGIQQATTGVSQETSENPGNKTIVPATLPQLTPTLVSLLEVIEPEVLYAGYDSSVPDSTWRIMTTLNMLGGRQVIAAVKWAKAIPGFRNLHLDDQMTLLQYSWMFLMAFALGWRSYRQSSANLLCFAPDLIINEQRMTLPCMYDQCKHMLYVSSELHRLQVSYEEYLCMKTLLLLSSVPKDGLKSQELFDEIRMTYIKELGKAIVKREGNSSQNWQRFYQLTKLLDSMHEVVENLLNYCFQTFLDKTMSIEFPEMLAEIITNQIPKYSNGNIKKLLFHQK
Procedure, shortened: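 GR-bla HeLa cells carrying a GRE-driven beta-lactamase reporter, exposed to compounds for 18 h at 37 C. Reporter activation read as fluorescence after 2 h with LiveBLAzer B/G FRET substrate at room temperature.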

[19] = target: Glucocorticoid receptor (Homo sapiens) (UniProt P04150); assay: qHTS assay to identify small molecule antagonists of the glucocorticoid receptor (GR) signaling pathway (AID 720692; active means well fitted inhibition curve with a large enough effect in the signal ratio in the repeat runs, not every such curve was filed as active; the % refers to the signal ratio)
Procedure, shortened: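 GR-bla HeLa cells carrying a GRE-driven beta-lactamase reporter received compound after 4 h plating, then dexamethasone (5 nM final). After 18 h at 37C, the FRET substrate was loaded for 2 h at room temperature and fluorescence read.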

[20] = qHTS assay to identify small molecule antagonists of the glucocorticoid receptor (GR) signaling pathway - cell viability counter screen (AID 720693); further: nearly all actives have a fitted effect of over 55% in size
[21] = qHTS assay for identifying genotoxic compounds that show differential cytotoxicity against isogenic chicken DT40 cell lines with known DNA damage response pathways - wild type cell line (AID 743012); further: nearly all actives have a fitted effect of over 60% in size
Procedure, shortened: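 Wild-type DT40 cells (300/well) exposed to compounds for 40 hours at 37 C/5% CO2. Viability read by CellTiter-Glo luminescence after 30 min at room temperature.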

[22] = qHTS assay for identifying genotoxic compounds that show differential cytotoxicity against isogenic chicken DT40 cell lines with known DNA damage response pathways - Rev3 mutant cell line (AID 743014); further: nearly all actives have a fitted effect of over 55% in size
[23] = qHTS assay for identifying genotoxic compounds that show differential cytotoxicity against isogenic chicken DT40 cell lines with known DNA damage response pathways - Rad54/Ku70 mutant cell line (AID 743015); further: nearly all actives have a fitted effect of over 60% in size
[24] = qHTS assay to identify small molecule antagonists of the androgen receptor (AR) signaling pathway - cell viability counter screen (AID 743033; further: nearly all actives have a fitted effect of over 45% in size)
[25] = target: Androgen receptor (Homo sapiens) (UniProt P10275); assay: qHTS assay to identify small molecule antagonists of the androgen receptor (AR) signaling pathway (AID 743035; active means well fitted inhibition curve with a large enough effect in the signal ratio in the repeat runs, not every such curve was filed as active; the % refers to the signal ratio)
Chain of Androgen receptor (Homo sapiens) (P10275 whole entry, looked up): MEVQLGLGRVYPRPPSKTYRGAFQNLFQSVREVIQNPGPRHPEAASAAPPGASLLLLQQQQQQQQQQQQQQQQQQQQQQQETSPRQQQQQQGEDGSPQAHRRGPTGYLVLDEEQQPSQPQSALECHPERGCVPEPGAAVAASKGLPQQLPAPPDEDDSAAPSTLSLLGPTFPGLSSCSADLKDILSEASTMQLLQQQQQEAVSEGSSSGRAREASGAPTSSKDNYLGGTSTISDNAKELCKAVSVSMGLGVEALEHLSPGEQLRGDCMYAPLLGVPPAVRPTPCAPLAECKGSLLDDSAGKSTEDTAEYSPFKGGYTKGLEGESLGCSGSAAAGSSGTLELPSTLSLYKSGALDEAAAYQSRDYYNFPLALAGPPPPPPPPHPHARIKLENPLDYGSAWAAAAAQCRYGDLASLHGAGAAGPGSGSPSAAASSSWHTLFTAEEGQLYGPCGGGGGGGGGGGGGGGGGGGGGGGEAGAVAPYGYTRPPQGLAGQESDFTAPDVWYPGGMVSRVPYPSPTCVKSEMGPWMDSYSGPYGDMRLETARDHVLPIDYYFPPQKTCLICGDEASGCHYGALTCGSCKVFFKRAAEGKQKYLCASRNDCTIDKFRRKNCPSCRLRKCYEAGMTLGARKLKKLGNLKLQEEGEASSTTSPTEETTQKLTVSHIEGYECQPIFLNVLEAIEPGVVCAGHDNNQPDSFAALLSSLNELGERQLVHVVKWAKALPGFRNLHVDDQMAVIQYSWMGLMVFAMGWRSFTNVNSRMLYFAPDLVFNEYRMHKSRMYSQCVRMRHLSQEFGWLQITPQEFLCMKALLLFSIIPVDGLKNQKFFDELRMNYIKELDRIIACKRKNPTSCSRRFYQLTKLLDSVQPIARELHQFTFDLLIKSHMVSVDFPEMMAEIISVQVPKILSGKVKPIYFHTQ
Procedure, shortened: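 HEK293 cells stably carrying UAS-beta-lactamase reporter, 2,000/well, given compounds plus R1881 agonist and incubated 16 h at 37C. LiveBLAzer B/G FRET substrate then added for 2 h at room temperature before fluorescence reading.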

Measured: Potency

CCCCCN(C)CCC(O)(P(=O)(O)O)P(=O)(O)O
inactive: [1] | [2] | [3] | [4] | [5] | [6] | [7] | [8] | [9] | [10] | [11] | [12] | [13] | [14] | [15] | [16] | [17] | [18] | [19] | [20] | [21] | [22] | [23] | [24] | [25]
